Among the data in PubChem BioAssay are growth inhibition, inhibition and outcome values, retold here.

As a reminder, the inhibition is the drop in the measured response relative to a control, in per cent.

A number with no mark means an inactive call. For some of these results: Entries with a potency or affinity are not part of this list. The source made the active and inactive calls. Unless noted, no rule for the calls is given here.

A short description of assay [1]: antimalarial activity against Dd2 strain (AID 2302;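 active = growth inhibition above 50% at the single 2 µM test dose, taken to imply half-maximal potency below 2 µM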;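 also: 0% = DMSO untreated growth and 100% = chloroquine plus artemisinin killed control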). The note with it: P. falciparum Dd2 in RBCs, LDH growth readout, 72 h; at 2 µM; hits give high values.
Assay [2] in a line: human hepatoma cell viability loss – ATP luminescence, cytotoxicity control for P. falciparum antimalarial project, primary screen (AID 2303;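 active = inhibition above 50%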;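 also: 0% = DMSO wells and 100% = digitonin-killed cells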). The note with it: HepG2 viability, 24-48 h, at 10 µM, hits give high values.
The target in assay [3] is L-lactate dehydrogenase (Plasmodium falciparum (isolate CDC / Honduras)) (UniProt Q27743). Put plainly: PfLDH activity inhibition – cell lysate, 3D7 strain, counter-screen for P. falciparum growth inhibition project (AID 2304).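 Also: 0% = vehicle and 100% = reference inhibitor.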 The note with it: P. falciparum 3D7 crude extract, LDH APAD/NBT absorbance; at 2 µM; hits give high values. (In general: Counterscreens check selectivity or assay interference.)
L-lactate dehydrogenase (Plasmodium falciparum (isolate CDC / Honduras)), sequence (Q27743 whole entry, looked up): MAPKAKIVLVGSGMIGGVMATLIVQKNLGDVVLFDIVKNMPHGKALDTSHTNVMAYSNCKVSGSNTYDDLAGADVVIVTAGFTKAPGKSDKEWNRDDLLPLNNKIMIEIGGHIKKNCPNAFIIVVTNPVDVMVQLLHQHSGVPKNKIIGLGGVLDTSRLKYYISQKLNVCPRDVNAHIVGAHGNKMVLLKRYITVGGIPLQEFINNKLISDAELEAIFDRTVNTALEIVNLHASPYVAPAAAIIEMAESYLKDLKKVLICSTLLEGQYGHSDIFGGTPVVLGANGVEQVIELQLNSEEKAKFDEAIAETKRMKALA

A short description of assay [4]: inhibition of 3D7 malaria parasite growth – strain 3D7 (AID 2306).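 Also: 0% = DMSO wells and 100% = chloroquine plus artemisinin control wells.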 The note with it: P. falciparum 3D7 erythrocytic growth, LDH absorbance, 72 h; at 2 µM; hits give high values.
Assay [5] addresses Calcium-dependent protein kinase 1 (Plasmodium falciparum (isolate 3D7)) (UniProt P62344). Put plainly: PfCDPK1 kinase inhibitors, biochemical, TCAMS library (AID 1159585; cut-off not given, nearly all actives have IC50 up to about 0.98 µM;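 also: inhibitors leave more ATP so luminescence rises with inhibition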). The note with it: recombinant PfCDPK1, Kinase-Glo ATP depletion luminescence.
The target of assay [6] is Plasmodium falciparum protein kinase 6 (PK6, PF3D7_1337100) (UniProt Q8IDW1). As to the kind of experiment: PfPK6 kinase inhibitors, biochemical, TCAMS library (AID 1159586). The note with it: recombinant PfPK6, Kinase-Glo ATP depletion luminescence. Background: Kinase-Glo reads ATP consumption through a luciferase reaction.
Plasmodium falciparum protein kinase 6 (PK6, PF3D7_1337100), sequence (Q8IDW1 1-305): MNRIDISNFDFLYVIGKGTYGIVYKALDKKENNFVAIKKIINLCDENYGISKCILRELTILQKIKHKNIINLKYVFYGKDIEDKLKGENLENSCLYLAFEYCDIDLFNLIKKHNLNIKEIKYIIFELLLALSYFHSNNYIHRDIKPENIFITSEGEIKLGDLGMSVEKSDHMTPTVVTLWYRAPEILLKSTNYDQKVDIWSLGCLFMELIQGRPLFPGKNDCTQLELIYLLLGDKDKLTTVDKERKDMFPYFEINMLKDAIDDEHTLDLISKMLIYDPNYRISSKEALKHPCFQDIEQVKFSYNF
The target in assay [7] is Protein kinase 7 (PK7), Plasmodium falciparum 3D7 (PF3D7_0213400) (UniProt Q7YTF7). Put plainly: inhibition of Plasmodium PK7 catalytic activity – biochemical, TCAMS antimalarial set, Kinase-Glo luminescence (AID 1159587). The note with it: recombinant PfPK7, Kinase-Glo ATP depletion luminescence.
Protein kinase 7 (PK7), Plasmodium falciparum 3D7 (PF3D7_0213400), sequence (Q7YTF7 1-343): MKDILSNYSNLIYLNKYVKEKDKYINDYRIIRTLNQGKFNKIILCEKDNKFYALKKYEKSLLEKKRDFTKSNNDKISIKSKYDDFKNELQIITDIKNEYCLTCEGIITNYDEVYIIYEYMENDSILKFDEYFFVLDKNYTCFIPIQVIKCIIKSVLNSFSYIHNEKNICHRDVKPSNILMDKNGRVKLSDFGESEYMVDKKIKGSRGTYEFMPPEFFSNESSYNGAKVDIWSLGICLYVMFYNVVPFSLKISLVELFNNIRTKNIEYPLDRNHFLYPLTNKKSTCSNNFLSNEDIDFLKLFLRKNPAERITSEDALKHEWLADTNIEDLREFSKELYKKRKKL
Assay [8] addresses Calcium-dependent protein kinase 4 (Plasmodium falciparum (isolate 3D7)) (UniProt Q8IBS5). As to the kind of experiment: PfCDPK4 kinase inhibitors, biochemical, TCAMS library (AID 1159588; cut-off not given, nearly all actives have IC50 up to about 0.91 µM). The note with it: recombinant PfCDPK4, Kinase-Glo ATP depletion luminescence.

Calcium-dependent protein kinase 4 (Plasmodium falciparum (isolate 3D7)), sequence (Q8IBS5 whole entry, looked up): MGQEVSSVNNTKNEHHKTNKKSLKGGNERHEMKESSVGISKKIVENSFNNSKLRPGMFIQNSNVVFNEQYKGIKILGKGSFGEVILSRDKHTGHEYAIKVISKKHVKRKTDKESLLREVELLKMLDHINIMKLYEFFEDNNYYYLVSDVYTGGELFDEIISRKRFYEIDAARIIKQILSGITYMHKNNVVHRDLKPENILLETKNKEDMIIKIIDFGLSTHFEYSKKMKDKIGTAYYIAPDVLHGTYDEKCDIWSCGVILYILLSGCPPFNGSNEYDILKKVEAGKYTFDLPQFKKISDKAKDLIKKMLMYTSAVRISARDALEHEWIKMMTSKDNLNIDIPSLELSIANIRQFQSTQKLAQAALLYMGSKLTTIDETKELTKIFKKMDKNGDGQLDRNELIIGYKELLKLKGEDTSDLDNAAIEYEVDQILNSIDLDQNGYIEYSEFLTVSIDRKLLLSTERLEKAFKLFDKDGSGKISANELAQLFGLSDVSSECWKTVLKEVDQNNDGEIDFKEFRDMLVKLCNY
Calcium-dependent protein kinase 1 (Plasmodium falciparum (isolate 3D7)), sequence (P62344 whole entry, looked up): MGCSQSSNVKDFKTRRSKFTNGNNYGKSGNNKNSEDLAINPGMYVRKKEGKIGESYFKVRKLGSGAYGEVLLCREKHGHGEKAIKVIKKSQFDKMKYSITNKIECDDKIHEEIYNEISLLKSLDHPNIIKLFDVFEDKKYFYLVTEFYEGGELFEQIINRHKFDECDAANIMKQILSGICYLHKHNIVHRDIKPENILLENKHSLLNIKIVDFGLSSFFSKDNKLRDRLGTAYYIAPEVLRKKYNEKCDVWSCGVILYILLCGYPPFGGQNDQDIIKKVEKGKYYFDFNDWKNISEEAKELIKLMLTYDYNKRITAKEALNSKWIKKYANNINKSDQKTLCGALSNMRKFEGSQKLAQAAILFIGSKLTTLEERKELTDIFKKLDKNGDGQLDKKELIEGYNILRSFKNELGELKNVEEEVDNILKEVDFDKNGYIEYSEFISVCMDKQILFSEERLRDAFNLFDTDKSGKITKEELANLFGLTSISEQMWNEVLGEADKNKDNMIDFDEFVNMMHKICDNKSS

On to `Cc1cc(CNCCCCCNCc2cccc([N+](=O)[O-])c2)ccc1O`, for which the growth inhibition in assay [1] is -2%; in assay [4] it was 98% (active). The values for the inhibition in assay [2] and in assay [3] were 14% and 0%, respectively. For the same compound, the result in assay [5], in assay [6], in assay [7] and in assay [8] was inactive.
On to `Cc1cc(-c2ccc3c(c2)CCN(CCC2CCC(NC(=O)/C=C/c4ccc(F)cc4)CC2)CC3)on1` (stereo not given), for which the growth inhibition in assay [1] was 47%; in assay [4], 98% (active). Moreover, the inhibition is 29% in assay [2] and -4% in assay [3]. Also, the outcome in assay [5], in assay [6], in assay [7] and in assay [8] was inactive.
In the case of `O=[N+]([O-])c1cnc(Nc2ccccc2O)nc1Nc1ccccc1O`, the growth inhibition in assay [1] was 80% (active); in assay [4] it was 98% (active). The results for the inhibition in assay [2] and in assay [3] were 24% and -3%, respectively. Besides, the outcome in assay [5], in assay [6], in assay [7] and in assay [8] was inactive.
As for `c1ccc(CNCc2cccc(-c3ccc(-c4nc5ccccc5[nH]4)cc3)c2)cc1`, the growth inhibition in assay [1] was 39%; in assay [4], 97% (active). Further, the inhibition in assay [2] is 10%; in assay [3], -5%. Moreover, the result in assay [5], in assay [6], in assay [7] and in assay [8] was inactive.
In the case of `CC(C)COc1ccc(Cl)cc1Cc1nc(-c2nc3ccc(CN4CCCC4)cc3[nH]2)co1`, the growth inhibition was 66% (active) in assay [1] and 101% (active) in assay [4]. The inhibition is 50% (active) in assay [2] and -1% in assay [3]. Further, the result in assay [5], in assay [6], in assay [7] and in assay [8] was inactive.
On to `COc1cc2nc(Nc3ccc(N4CCOCC4)cc3)nc(N)c2cc1OC`, for which the results for the growth inhibition in assay [1] and in assay [4] were 10% and 95% (active), respectively. The inhibition in assay [2] was 8%; in assay [3], -3%. The outcome in assay [5], in assay [6], in assay [7] and in assay [8] was inactive.
In the case of `CN1CCN(CCCN(Cc2csc(-c3ccc(CNCc4ccccc4)cc3)n2)C(=O)Nc2ccc3ccccc3c2)CC1`, the growth inhibition was 63% (active) in assay [1] and 94% (active) in assay [4]. Besides, the inhibition in assay [2] was 12%; in assay [3] it was 3%. For the same compound, the outcome in assay [5], in assay [6], in assay [7] and in assay [8] was inactive.
Turning to `O=C(/C=C/c1ccc(Cl)c(Cl)c1)NCCCCCN1CCC(NC(=O)c2ccc(F)cc2F)CC1`, the growth inhibition in assay [1] is 11%; in assay [4], 96% (active). The values for the inhibition in assay [2] and in assay [3] were 17% and -3%, respectively. Further, the result in assay [5], in assay [6], in assay [7] and in assay [8] was inactive.
In the case of `COCCn1c(-c2nc(-c3ccc(F)cc3)cnc2N)nc2ccccc21`, the growth inhibition in assay [1] and in assay [4] was 98% (active) each time. Further, the inhibition in assay [2] was 16%; in assay [3] it was -6%. Further, the outcome in assay [5], in assay [6], in assay [7] and in assay [8] was inactive.
Turning to `CCCCCCOc1ccc(C(=O)N(Cc2ccccc2)c2c(-c3ccccc3)nc3cc(C)ccn23)cc1`, the growth inhibition in assay [1] was 96% (active); in assay [4] it was 95% (active). Besides, the inhibition in assay [2] was -8%; in assay [3], 3%. For the same compound, the outcome in assay [5], in assay [6], in assay [7] and in assay [8] was inactive.
Consider `COc1ccc(C(=O)CCC(=O)N(Cc2ccc(-c3ccc(CNCc4cccnc4)cn3)cc2)C2CCN(Cc3ccccc3)CC2)cc1F`, for which the growth inhibition in assay [1] is 26%; in assay [4], 94% (active). The inhibition was 30% in assay [2] and 3% in assay [3]. Besides, the outcome in assay [5], in assay [6], in assay [7] and in assay [8] was inactive.
Consider `Cc1cc(C(=O)N(Cc2ccc(-c3ccc(CNCCc4ccc(S(C)(=O)=O)cc4)cn3)cc2)C(C)CN(C)C)ccc1[N+](=O)[O-]` (stereo not given), for which the growth inhibition in assay [1] is 46%; in assay [4], 99% (active). The inhibition is 17% in assay [2] and -1% in assay [3]. The outcome in assay [5], in assay [6], in assay [7] and in assay [8] was inactive.
Regarding `CS(=O)(=O)Nc1ccc2[nH]cc(C3CCN(CCCCCNC(=O)/C=C/c4ccc(Cl)c(Cl)c4)CC3)c2c1`, the figures for the growth inhibition in assay [1] and in assay [4] were 0% and 101% (active), respectively. The results for the inhibition in assay [2] and in assay [3] were 1% and 5%, respectively. In addition, the result in assay [5], in assay [6], in assay [7] and in assay [8] was inactive.
For the compound `COc1ccc(Oc2ccc(Nc3ccnc4ccc(C(F)(F)F)cc34)cc2)cc1OC`, the growth inhibition in assay [1] is 17%; in assay [4], 90% (active). Besides, the inhibition in assay [2] was -2%; in assay [3], 2%. Moreover, the outcome in assay [5], in assay [6], in assay [7] and in assay [8] was inactive.
As to `Cc1cc(F)ccc1Nc1nc(N(C)c2ccccc2)c2cc(OCCCN(C)C)ccc2n1`, the growth inhibition in assay [1] is 49%; in assay [4] it was 100% (active). The inhibition in assay [2] was 31%; in assay [3], 4%. The outcome in assay [5], in assay [6], in assay [7] and in assay [8] was inactive.
As to `O=C(O)/C=C/c1cccc(F)c1F`, the growth inhibition in assay [1] is 1%; in assay [4], 96% (active). For the same compound, the inhibition in assay [2] was 58% (active); in assay [3], -1%. For the same compound, the outcome in assay [5], in assay [6], in assay [7] and in assay [8] was inactive.
As to `CCCS(=O)(=O)c1nc(S(=O)(=O)c2ccc(Cl)cc2)c(N2CCCCC2)s1`, the values for the growth inhibition in assay [1] and in assay [4] were 34% and 87% (active), respectively. The values for the inhibition in assay [2] and in assay [3] were 3% and -3%, respectively. In addition, the outcome in assay [5], in assay [6], in assay [7] and in assay [8] was inactive.
Turning to `CCCCCN1CCC(NS(=O)(=O)c2cccc(C(=O)Nc3cccc(C(F)(F)F)c3)c2)C1` (stereo not given), the growth inhibition in assay [1] was 17%; in assay [4], 86% (active). Besides, the inhibition in assay [2] was 25%; in assay [3], -5%. The outcome in assay [5], in assay [6], in assay [7] and in assay [8] was inactive.
For the compound `COc1cc2nc(NCCCN3CCCCC3)nc(NCc3ccccc3)c2cc1OC`, the growth inhibition in assay [1] is 3%; in assay [4], 102% (active). Further, the inhibition in assay [2] is 12%; in assay [3] it was 1%. Also, the result in assay [5], in assay [6], in assay [7] and in assay [8] was inactive.
For the compound `CN(C)CCCNCc1ccc(-c2ccc(CNCCc3ccccc3)cc2)cc1`, the growth inhibition in assay [1] was 87% (active); in assay [4], 100% (active). The inhibition was 61% (active) in assay [2] and 0% in assay [3]. Further, the result in assay [5], in assay [6], in assay [7] and in assay [8] was inactive.
